Measured values reported in PubChem BioAssay (EPA / NIEHS).
Inconclusive results are not listed. Active and inactive are the calls of the source. Rule for the calls, unless noted: active = hit-call score of the fitted dose curve at least 0.9, where 1 is the maximum; inactive = score below 0.9.

Columns and labels:
[1] = TOX21_p53_BLA_p2_viability: Viability Assessment in the Tox21 HCT-116 p53 Agonism Beta-lactamase Assay, Phase 2 (AID 2283591; active = hit-call score of the fitted dose curve at least 0.9, where 1 is the maximum;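 note: actives lower the ATP signal meaning cytotoxicity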)
In short: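 HCT-116 p53-bla cells (4000/well) rested 5 h at 37C, then received compounds in DMSO (217-fold dilution) for 16 h at 37C, 5% CO2. After the CCF4 read, CellTiter-Glo was added; ATP luminescence was read after 30 min at room temperature.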

[2] = TOX21_p53_BLA_p3_viability: Viability Assessment in the Tox21 HCT-116 p53 Agonism Beta-lactamase Assay, Phase 3 (AID 2283593; active = hit-call score of the fitted dose curve at least 0.9, where 1 is the maximum;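 note: cells exposed to compound for 16 h before reading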)
In short: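 HCT-116 cells (4000/well) rested 5 h at 37C, then got DMSO compounds by pin tool (217-fold dilution) for 16 h at 37C, 5% CO2. After the bla read, CellTiter-Glo was added and luminescence read at 30 min, room temperature.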

[3] = target: Cellular tumor antigen p53 (Homo sapiens) (UniProt P04637); assay: TOX21_p53_BLA_p3_ratio: Tox21 HCT-116 p53 Agonism Beta-lactamase Assay, Ratio, Phase 3 (AID 2283596; active = hit-call score of the fitted dose curve at least 0.9, where 1 is the maximum)
In short: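 Cells were seeded at 4000/well, rested 5 h at 37C, then dosed with DMSO compound solutions (217-fold dilution) for 16 h. CCF4-AM substrate was loaded for 2 h at room temperature, and the 460/530 nm emission ratio was fitted for gain of signal versus DMSO.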

[4] = TOX21_p53_BLA_p4_viability: Viability Assessment in the Tox21 HCT-116 p53 Agonism Beta-lactamase Assay, Phase 4 (AID 2283597; active = hit-call score of the fitted dose curve at least 0.9, where 1 is the maximum;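 note: hits lower the luminescence signal meaning cytotoxicity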)
In short: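 4000 HCT116 cells per well; 5 h attachment; compounds from DMSO, 217-fold dilution; 16 h at 37C. Then CCF4-AM, 2 h RT, followed by CellTiter-Glo, 30 min RT, luminescence. Decrease = cytotoxicity.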

[5] = target: Cellular tumor antigen p53 (Homo sapiens) (UniProt P04637); assay: TOX21_p53_BLA_p5_ratio: Tox21 HCT-116 p53 Agonism Beta-lactamase Assay, Ratio, Phase 5 (AID 2283599; active = hit-call score of the fitted dose curve at least 0.9, where 1 is the maximum)
In short: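 HCT-116 cells carrying a p53-inducible beta-lactamase reporter were seeded at 4000 cells/well and dosed after 5 h with compound in DMSO (217-fold dilution). After 16 h at 37C, CCF4-AM substrate was added for 2 h, and the 460/530 nm emission ratio was scored as gain-of-signal versus DMSO.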

[6] = TOX21_p53_BLA_p5_viability: Viability Assessment in the Tox21 HCT-116 p53 Agonism Beta-lactamase Assay, Phase 5 (AID 2283600; active = hit-call score of the fitted dose curve at least 0.9, where 1 is the maximum)
In short: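 Decreased CellTiter-Glo luminescence denotes lost viability. Exposure: 16 h at 37C, 5% CO2, with compounds from DMSO stocks diluted 217-fold in wells of 4000 cells.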

[7] = target: Cellular tumor antigen p53 (Homo sapiens) (UniProt P04637); assay: TOX21_p53_BLA_p4_ratio: Tox21 HCT-116 p53 Agonism Beta-lactamase Assay, Ratio, Phase 4 (AID 2283601; active = hit-call score of the fitted dose curve at least 0.9, where 1 is the maximum)
In short: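 HCT116 cells carrying an inducible beta-lactamase reporter were plated at 4000 cells/well, rested 5 h, then exposed to compounds in DMSO (217-fold dilution) for 16 h at 37C. CCF4-AM substrate was loaded 2 h at room temperature; 460/530 nm emission ratio scored gain-of-signal versus DMSO.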

[8] = CCTE_Shafer_MEA_dev_firing_rate_mean: CCTE's Neural Network Formation Assay for Mean Firing Rate, Shafer Lab (AID 2284031)
In short: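 Read-out: spike count/recording length, averaged over active electrodes, then AUC across days 5, 7, 9, 12. Rat cortical cultures on MEA; continuous 12-day exposure, media and treatment renewed DIV 5, 9; DMSO baseline.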

[9] = CCTE_Shafer_MEA_dev_per_burst_spike_percent: CCTE's Neural Network Formation Assay for Percent of Spikes in a Burst, Shafer Lab (AID 2284032);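 note: fitted as a decrease in burst spike percentage below DMSO baseline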
In short: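 Value is trapezoidal AUC over recordings on days 5, 7, 9 and 12 of the well-mean fraction of spikes falling in single-electrode bursts; rat cortical cultures exposed continuously from plating, treatment renewed DIV 5 and 9, fitted downward against DMSO.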

[10] = CCTE_Shafer_MEA_dev_active_electrodes_number: CCTE's Neural Network Formation Assay for Number of Active Electrodes, Shafer Lab (AID 2284040; active = hit-call score of the fitted dose curve at least 0.9, where 1 is the maximum;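 note: potency for loss of active electrodes versus DMSO so lower counts are hits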)
In short: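 Developing rat cortical networks on MEAs, exposed DIV 0–12. Value is the AUC of active-electrode counts (≥5 spikes/min) from days 5, 7, 9, 12, relative to DMSO.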

[11] = CCTE_Shafer_MEA_dev_burst_rate: CCTE's Neural Network Formation Assay for Burst Rate, Shafer Lab (AID 2284042)
In short: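 Developmental network assay measuring how 12-day exposure of rat cortical neuron cultures alters bursting on extracellular MEA recordings. Values are AUC of well-mean burst rate across four recording days, relative to DMSO vehicle.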

[12] = CCTE_Shafer_MEA_dev_bursting_electrodes_number: CCTE's Neural Network Formation Assay for Number of Bursting Electrodes, Shafer Lab (AID 2284043; active = hit-call score of the fitted dose curve at least 0.9, where 1 is the maximum;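 note: potency is for loss of bursting electrodes relative to DMSO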)
In short: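 Counted: electrodes with burst rate ≥1 per 2 min in each well. Cells: primary rat cortex, 1.5 x 10^5/well, on 16-electrode MEA wells. Exposure: DIV 0–12, compound renewed DIV 5 and 9. Recording days 5, 7, 9, 12; AUC vs DMSO baseline.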

[13] = CCTE_Shafer_MEA_dev_per_burst_interspike_interval: CCTE's Neural Network Formation Assay for Burst Interspike Interval, Shafer Lab (AID 2284044)
In short: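 Primary rat cortical neurons on 48-well MEA plates, exposed from day 0 through day 12, treatment renewed at DIV 5 and 9. Within-burst interspike interval recorded days 5, 7, 9, 12, well-averaged, summarised as AUC; negative fit versus DMSO.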

[14] = CCTE_Shafer_MEA_dev_burst_duration_mean: CCTE's Neural Network Formation Assay for Mean Burst Duration, Shafer Lab (AID 2284045)
In short: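 Network-formation assay in primary rat cortical neurons; treatment spans twelve days of development. Mean burst duration per well is integrated by trapezoidal AUC and fitted in the loss-of-signal direction against DMSO baseline.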

[15] = CCTE_Shafer_MEA_dev_interburst_interval_mean: CCTE's Neural Network Formation Assay for Mean Interburst Interval, Shafer Lab (AID 2284046);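 note: well-mean interburst interval of bursting electrodes as AUC over four recording days; curve fitted for decrease in interburst interval relative to DMSO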
In short: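 Network formation assay in primary rat cortical cultures, exposed from DIV 0 to 12. Mean interburst interval per well, integrated as AUC over four recordings.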

[16] = CCTE_Shafer_MEA_dev_network_spike_number: CCTE's Neural Network Formation Assay for Number of Network Spikes, Shafer Lab (AID 2284048);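 note: synchronized bursts across electrodes counted on days 5 7 9 12 and integrated as AUC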
In short: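 Extracellular recordings from 16-electrode wells track network formation in rat cortical cultures under continuous treatment from plating. The endpoint is network spike number, expressed as AUC across DIV 5–12 relative to DMSO vehicle.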

[17] = CCTE_Shafer_MEA_dev_network_spike_peak: CCTE's Neural Network Formation Assay for Mean Number of Electrodes in Network Spike, Shafer Lab (AID 2284049);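 note: fitted for loss of signal meaning fewer electrodes in network spikes than DMSO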
In short: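 Continuous 12-day exposure of rat cortical cultures, starting at plating, on MEA plates. Endpoint: electrodes participating in network-spike peaks, AUC across DIV 5–12, DMSO as negative control.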

[18] = CCTE_Shafer_MEA_dev_spike_duration_mean: CCTE's Neural Network Formation Assay for Mean Spike Duration, Shafer Lab (AID 2284051);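 note: mean network spike duration pooled as area under curve over DIV 5 to 12 recordings; potency for a decrease in mean network spike duration versus DMSO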
In short: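 With DMSO as baseline, loss of mean network spike duration was scored from extracellular recordings of rat cortical neurons on MEA plates. Exposure spanned plating to DIV 12; the four recording days were collapsed into one AUC value.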

[19] = CCTE_Shafer_MEA_dev_network_spike_duration_std: CCTE's Neural Network Formation Assay for Standard Deviation of Network Spike Duration, Shafer Lab (AID 2284052);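 note: area under curve of spike duration SD across recording days 5 to 12; hits are decreases in network spike duration SD versus DMSO vehicle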
In short: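 Developing networks of rat cortical neurons were exposed over twelve days in vitro on 48-well MEA plates. Trapezoidal AUC of recordings (DIV 5–12) was analysed for signal loss relative to DMSO vehicle.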

[20] = CCTE_Shafer_MEA_dev_per_network_spike_spike_number_mean: CCTE's Neural Network Formation Assay for Mean Number of Spikes in a Network Spike, Shafer Lab (AID 2284053)
In short: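 First, rat cortical cells (1.5 x 10^5/well) were seeded onto MEA wells; second, dosing began at plating and was refreshed on DIV 5 and 9; finally, network-spike spike counts across DIV 5–12 were summarized as AUC.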

[21] = CCTE_Shafer_MEA_dev_per_network_spike_spike_percent: CCTE's Neural Network Formation Assay for Percent of Spikes in a Network Spike, Shafer Lab (AID 2284054)
In short: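 Developing networks of rat cortical neurons are dosed at day 0 and recorded extracellularly four times up to day 12. The endpoint is the area under the curve of percent spikes in network spikes, fitted in the negative direction relative to DMSO.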

Measured: AC50

Cellular tumor antigen p53 (Homo sapiens), sequence (P04637 whole entry, looked up): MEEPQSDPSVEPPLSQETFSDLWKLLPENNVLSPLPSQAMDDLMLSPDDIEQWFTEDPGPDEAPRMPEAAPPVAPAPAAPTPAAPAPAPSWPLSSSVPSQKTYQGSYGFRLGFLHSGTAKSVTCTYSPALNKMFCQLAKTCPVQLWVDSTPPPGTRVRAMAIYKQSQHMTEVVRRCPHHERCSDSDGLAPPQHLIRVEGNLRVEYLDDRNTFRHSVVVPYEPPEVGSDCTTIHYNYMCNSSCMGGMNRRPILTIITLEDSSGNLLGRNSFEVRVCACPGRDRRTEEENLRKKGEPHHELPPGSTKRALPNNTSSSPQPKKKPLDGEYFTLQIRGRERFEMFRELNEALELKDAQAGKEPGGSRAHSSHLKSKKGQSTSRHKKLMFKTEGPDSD

Brc1ccc(Oc2cc(Br)c(Br)cc2Br)c(Br)c1
active: [9] 13.2 µM | [10] 14.1 µM | [12] 13.6 µM | [17] 10 µM | [18] 10 µM | [20] 10 µM | [21] 13.5 µM
inactive: [1] | [2] | [3] | [4] | [5] | [6] | [7] | [8] | [11] | [13] | [14] | [15] | [16] | [19]
